According to PubChem BioAssay (NCI):
This is part of a sample that, as a whole, favours compounds with a hit. Of some 83,000 tested, about 20% had one in any assay.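 Cells were grown in 96-well plates and exposed to the test compound at a single concentration for 48 hours; results are reported as percent growth, with values below 10 considered active.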 Unmarked numbers belong to inactive results. Active and inactive are the calls of the source.

Experiments:
Experiment in all cases: NCI-60 one-dose screen, 48 h (100 = growth as untreated, 0 = no growth, -100 = all killed)
Conditions in all cases: 10 µM unless noted
NCI-H23 lung = test system: NCI-H23 lung
NCI-H226 lung = test system: NCI-H226 lung
NCI-H322M lung = test system: NCI-H322M lung
HOP-62 NSCLC = test system: HOP-62 NSCLC
NCI-H460 lung = test system: NCI-H460 lung
NCI-H522 lung = test system: NCI-H522 lung
A549/ATCC NSCLC = test system: A549/ATCC NSCLC
786-0 renal = test system: 786-0 renal
COLO 205 colon = test system: COLO 205 colon
DU-145 prostate = test system: DU-145 prostate
K-562 leukemia = test system: K-562 leukemia
MALME-3M melanoma = test system: MALME-3M melanoma
MDA-MB-231 breast = test system: MDA-MB-231 breast
RXF 393 renal = test system: RXF 393 renal
SF-268 CNS = test system: SF-268 CNS
SF-295 CNS = test system: SF-295 CNS
SF-539 CNS = test system: SF-539 CNS
UACC-257 melanoma = test system: UACC-257 melanoma
M14 melanoma = test system: M14 melanoma

Compound	growth (NCI-H23 lung)	growth (NCI-H226 lung)	growth (NCI-H322M lung)	growth (HOP-62 NSCLC)	growth (NCI-H460 lung)	growth (NCI-H522 lung)	growth (A549/ATCC NSCLC)	growth (786-0 renal)	growth (COLO 205 colon)	growth (DU-145 prostate)	growth (K-562 leukemia)	growth (MALME-3M melanoma)	growth (MDA-MB-231 breast)	growth (RXF 393 renal)	growth (SF-268 CNS)	growth (SF-295 CNS)	growth (SF-539 CNS)	growth (UACC-257 melanoma)	growth (M14 melanoma)
COc1ccc2nc3ccccc3c(NCc3ccc(Cl)cc3)c2c1	28.3%	48.8%	24.6%	42.4%	12.5%	34.7%	23.6%	-76.9% (active)	-61.9% (active)	21.5%	-30.2% (active)	-81.6% (active)	24.3%	-24.2% (active)	53.5%	25.8%	-5.77% (active)	-52.2% (active)	-86.1% (active)
NS(=O)(=O)c1ccc(CCn2c(SCC(=O)N/N=C/c3cc4ccccc4[nH]3)nc3ccccc3c2=O)cc1	58.8%	76.6%	83.7%	68.7%	30.4%	19.5%	84.3%	78.9%	74.4%	64.8%	27.5%	38.8%	61.7%	91%	89.2%	90.9%	82.8%	82.6%	74%
CS(=O)(=O)c1ccc(C(=O)Nc2ccc(Cl)c(-c3ccccn3)c2)c(Cl)c1	27.3%	16.5%	52%	36%	-46% (active)	2.48% (active)	26%	-41.2% (active)	6.45% (active)	24.7%	13.8%	42.4%	30.2%	-52.9% (active)	31.8%	8.89% (active)	19.6%	32.6%	26.8%
CC(=O)OC[C@H]1O[C@@H](n2c(=O)cc(N)[nH]c2=O)C(OC(C)=O)[C@@H]1OC(C)=O (stereo partly drawn)	98.5%	90.6%	105%	95%	107%	100%	97.7%	102%	115%	108%	108%	98.4%	107%	104%	97.9%	94.2%	98%	98%	91.3%
CN(C)c1ccc(C2(Cl)c3ccccc3N(C)c3ccccc32)cc1	44.2%	69.1%	75.9%	29.9%	36.9%	19%	60%	62.1%	43.1%	50.5%	51%	48.5%	69.1%	74%	18.2%	66.3%	86.9%	54.4%	53.4%
CCOC(=O)C#Cc1c(C(=O)OCC)nnn1[C@@H]1O[C@H](COC(C)=O)[C@@H](OC(C)=O)[C@H]1OC(C)=O	93.4%	92.2%	101%	109%	108%	50%	78.3%	102%	45.6%	100%	28.5%	101%	107%	70.2%	97.8%	103%	101%	64.3%	92.1%
COc1cc2c(=O)n(CCCN(C)C)c3c4cc[nH]c4ncc3c2cc1OC	41.4%	37.1%	42.6%	11.8%	17.6%	0.675% (active)	44.1%	33.7%	13.2%	30.8%	54.3%	62.4%	50.8%	23.1%	28.3%	29.2%	73.3%	87.9%	40.5%
COc1cccc(C2C(C#N)=C(N)Oc3cc4c(cc32)OCO4)c1 (stereo not drawn)	9.81% (active)	-7.07% (active)	37.6%	22.7%	7.64% (active)	11.5%	21.4%	29.9%	-47.1% (active)	1.58% (active)	–	39.8%	30.2%	2.45% (active)	29.9%	7.47% (active)	4.53% (active)	57.4%	0.938% (active)
CC(C)c1ccc(-c2cnc3nonc3n2)cc1	56.2%	77.5%	65.8%	57.7%	70.5%	20%	53.2%	10.6%	38.1%	30.9%	6.39% (active)	61.2%	38.5%	37.7%	62.4%	48.9%	14.5%	52%	7.59% (active)
Nc1ccc(C2=NNC(=O)Cc3cc4c(cc32)OCCO4)cc1Cl	20.9%	68.5%	61.1%	46%	10.6%	11%	40.3%	54.3%	26.9%	67.5%	–	40.9%	61.4%	49.9%	59.7%	15.9%	49.4%	72.7%	16.8%
CN(C)CCCN1c2ccccc2CCc2ccccc21	129%	104%	108%	82.2%	113%	88.2%	95.8%	95.7%	78%	113%	94.9%	151%	79%	78.6%	95.1%	106%	117%	103%	128%
C=CC(=O)N1CN(C(=O)C=C)CN(C(=O)C=C)C1	67.4%	87%	108%	88.3%	102%	-35.4% (active)	94.6%	95.7%	-44.4% (active)	77%	23.5%	-41.9% (active)	103%	10.2%	85.3%	112%	71.7%	48%	87.1%
CC(C)(C)c1nn(-c2ccccc2)c2c1C(=O)CSC(c1ccc3c(c1)OCO3)N2 (stereo not drawn)	99.8%	104%	88.8%	88.6%	106%	89.7%	112%	88.7%	113%	104%	–	92%	98.6%	114%	92.5%	91.4%	101%	130%	91.3%
CCN(CCC#N)c1ccccc1	106%	100%	106%	101%	107%	109%	108%	99.7%	132%	113%	–	100%	89.9%	122%	115%	102%	96.5%	119%	109%
COc1cc([N+](=O)[O-])cc(OC)c1OC	107%	112%	109%	110%	109%	83.8%	110%	104%	127%	115%	101%	97.8%	112%	124%	110%	110%	114%	114%	108%
CC(C)(CCc1ccccn1)C(=O)CCCc1ccccn1	106%	104%	116%	105%	106%	108%	99%	99.9%	96.4%	109%	95%	70.4%	96.2%	117%	105%	120%	114%	109%	98.7%
CCCCCCCCCCCCNC(=O)N[C@H](C(=O)N[C@H]1/C=C/CCNC(=O)/C=C/[C@H](C)NC1=O)C(C)C	-42.8% (active)	-87% (active)	3.54% (active)	-65.1% (active)	2.24% (active)	-21.7% (active)	10.5%	-37.7% (active)	-51.3% (active)	6.45% (active)	–	-1.82% (active)	-44.7% (active)	-98.8% (active)	-44.9% (active)	-37.4% (active)	-49.4% (active)	49.9%	-82% (active)
